NS1 inh: blocks influenza NS1 protein function; Potency, µM (highest dose often 46.1 µM), without a hit: at the top dose activity, positive = more growth; 0.4% of 270,000 active; AID 2326; note: potency is the fitted concentration of half-maximal effect; actives are rising curves; nearly all actives have a fitted effect of over 50% in size
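Recovery from NS1-induced slow growth read by OD600 in budding yeast switched to galactose assay medium (pH 6.0, -URA) at 1:100 dilution. Compound 23 nl per well; the matching strain lacking NS1 serves as control.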
SARS PLP yeast: inhibitors of SARS-CoV papain-like protease in yeast. Potency, µM (series often up to 32.9 µM), for inactives: at the top dose activity, positive = growth rescue, most hits filed as activators. S. cerevisiae expressing SARS-CoV PLpro, growth rescue. 0.19% of 330,000 active; note: potency is the fitted concentration of half-maximal effect; 0% is about no effect; nearly all actives have a fitted effect of over 55% in size
Pf growth 96h: P. falciparum growth inhibition at 96 hour, primary screen for plastid delayed-death inhibitors; 6.9% of 320,000 active; P. falciparum luciferase reporter growth, 96 h; Potency, µM (highest dose often 28.7 µM), inactives show at the top dose activity change, negative = inhibition, most hits filed as inhibitors; active = well fitted inhibition curve with a large enough effect; inconclusive = small, poorly fitted or top-dose-only effect, or another doubt; inactive = no such curve, though single readings can be large or run the other way; note: potency is the fitted concentration of half-maximal effect; % is set by controls: 0 for no effect and ±100 for the full control effect
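Compounds incubated with erythrocytes infected by luciferase-expressing P. falciparum (2% hematocrit, 0.05% parasitemia final) for 96 hours, 37 C in 5% CO2. Growth inhibition scored as decreased luciferase luminescence.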
Pf growth 48h: inhibits P. falciparum growth in the first generation, 48 h; P. falciparum luciferase growth in erythrocytes, 48 h; Potency, µM (titrated, usually from 28.7 µM), without a hit: top-dose activity change, negative = inhibition, most hits filed as inhibitors; 5.9% of 310,000 active; AID 504832; active = well fitted inhibition curve with a large enough effect; inconclusive = small, poorly fitted or top-dose-only effect, or another doubt; inactive = no such curve, though single readings can be large or run the other way; note: potency is the fitted concentration of half-maximal effect; % is set by controls: 0 for no effect and ±100 for the full control effect
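A one-generation exposure of luciferase-tagged malaria parasites in RPMI 1640/Albumax erythrocyte culture, 37 C and 5% CO2. Inhibition is inferred from decreased luminescence after adding detection reagent.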
Cycloheximide cs: counter-screen hit for Shiga toxin inhibitors, cycloheximide; cell reporter, cycloheximide protein synthesis inhibition counterscreen; max response, %; 12% of 300,000 active; AID 2314; in the data active = max response mostly above about 13%, no sharp cut-off; inactive = mostly below about 14%; note: read at 38.3 µM for the half of the compounds with a filed dose; 0% is about no effect
Shiga inhibitor: blocks Shiga toxin action in Vero cells; Vero cells, Shiga toxin protein synthesis inhibition reporter; inhibition, % at 38.7 µM; 9.2% of 290,000 active; in the data active = inhibition mostly above about 28%, no sharp cut-off; inactive = mostly below about 43%; note: 0% is about no effect
* marks the source's active call; other numbers are inactive results; ? = inconclusive; / = no result given; [ ] = another dose, or the depositor's remark. In the library only some 21% were active in any assay of this set; here they are far more common. Unless noted, calls come from the whole dose curve.

SMILES	NS1 inh	SARS PLP yeast	Pf growth 96h	Pf growth 48h	Cycloheximide cs	Shiga inhibitor
C#CCNc1ccc([N+](=O)[O-])cc1	/	-3.2%	-4.8%	38.3%	16.3*	22.2
CCCn1nc(C(=O)NNC(=O)C2CSC3(C)CCC(=O)N23)c2ccccc2c1=O (stereo not given)	/	9.6%	-3.8%	?	/	/
O=C(Nc1cccc(Cl)c1)N1CCN(Cc2ccccc2)CC1	-7.9%	0.5%	-13.0%	59.3%	21.2*	41.3*
O=C(COC(=O)c1ccc(S(=O)(=O)N2CCCC2)cc1)NCc1cccs1	/	4.1%	-19.9%	3.3%	4.1	9.9
COc1cc(/C=N\n2nnnc2N)ccc1OCc1ccc(F)cc1	-2.1%	-1.9%	?	-25.1%	33.0	-5.3
Cc1cccc(C)c1NC(=O)CSc1ncnc2nc[nH]c12	-16.0%	1.0%	9.9%	6.7%	-2.6	-10.2
CCOc1ccc(-c2nnc(SCc3nnc(-c4ccccc4)o3)n2-c2ccccc2F)cc1	-34.9%	-3.9%	-23.7%	/	19.7*	52.3
CN1CCCCC1CCN1c2ccccc2Sc2ccc(S(C)=O)cc21 (stereo not given)	/	-3.9%	1.51µM*	?	-5.9	-12.5
COc1ccc(-c2nn(-c3ccccc3)cc2C(=O)N/N=C/c2ccc([N+](=O)[O-])o2)cc1	?	1.0%	3.9%	2.62µM*	5.3	-21.5
CC(C)OC(=O)Cn1nc(C(c2ccccc2)c2ccccc2)oc1=O	-10.6%	0.6%	-24.5%	?	4.9	/
CCOC(=O)N1CCN(C(=O)Nc2cccc(Cl)c2)CC1	-1.5%	-3.8%	11.7µM*	/	-1.1	-6.9
CCN(Cc1ccccc1)C(=O)CCS(=O)(=O)c1ccc2c(c1)n(C)c(=O)c(=O)n2C	-5.9%	-2.5%	3.7µM*	-27.9%	-1.1	6.8
O=C(Nc1ccnn1C1CCN(Cc2ccc(CO)o2)CC1)c1ccccc1	23.0%	3.5%	?	-3.6%	1.8	-4.3
CN(Cc1ccccc1)C(=O)CCS(=O)(=O)c1ccc2c(c1)oc(=O)n2C	4.4%	-3.4%	13.1µM*	-19.4%	3.9	0.2
CCCSc1ccc([C@H]2N[C@@](C)(C(=O)OC)[C@H]3C(=O)N(CC)C(=O)[C@@H]23)cc1	/	6.5%	/	/	/	/
CCCN(CCC)S(=O)(=O)c1ccc(C(=O)Nc2cc3oc4ccccc4c3cc2OC)cc1	2.8%	22.0%	-0.6%	10.4µM*	18.9*	-11.4
COc1cccc(C2C(C#N)=C(N)Oc3cc(C)oc(=O)c32)c1OC (stereo not given)	-3.7%	?	-12.9%	-0.3%	-4.3	-7.4
O=C1C2C3C=CC(CC3)C2C(=O)N1/N=C/c1ccco1 (stereo not given)	/	0.7%	11.3%	24.5%	16.5*	25.9
Cc1cccc(OCC(=O)Nc2cccc3nsnc23)c1	-8.8%	-3.4%	38.3%	/	1.1	-9.1
Cc1ccccc1N1CC(C(=O)Nc2ccncc2)CC1=O (stereo not given)	/	-2.3%	13.1µM*	-12.1%	/	/
CC(NS(=O)(=O)c1cccc(Cl)c1)C(=O)N(C)C1CCN(C)CC1 (stereo not given)	-7.8%	-1.2%	0.0%	10.4%	-1.1	-15.0
COc1ccccc1CNC(=O)CN(C)CC(=O)Nc1ccc(F)c(F)c1F	/	-2.5%	/	/	/	/
COc1ccccc1NS(=O)(=O)c1cc(NC(=O)C(C)(C)C)ccc1N1CCOCC1	/	0.7%	?	?	/	/
O=C(CSc1ncnc2nc[nH]c12)c1ccc([N+](=O)[O-])cc1	0.6%	0.0%	?	?	1.5	-1.9
COc1ccc(C(=O)C[n+]2ccc(N(C)C)cc2)cc1	-2.3%	-0.4%	?	1.17µM*	2.4	11.3
SMILES	NS1 inh	SARS PLP yeast	Pf growth 96h	Pf growth 48h	Cycloheximide cs	Shiga inhibitor
COc1ccc(C)cc1NC(=S)N1CCN(S(C)(=O)=O)CC1	10.4%	-5.3%	-14.2%	5.1%	6.0	21.8
CCOC(=O)c1cc2c(nc1NC(=S)Nc1ccccc1)CC(C)(C)OC2	13.1%	-1.1%	10.4µM*	-12.7%	-3.3	-9.1
COC(=O)[C@@H]1[C@@H]2C[C@H]3c4[nH]c5cc(OC)ccc5c4CCN3C[C@@H]2C[C@H](OC(=O)/C=C\c2cc(OC)c(OC)c(OC)c2)[C@H]1OC	/	/	?	5.1µM*	/	/
OCCC1CN(Cc2cc3c(cc2Cl)OCO3)CCN1C1CCCC1 (stereo not given)	6.8%	0.2%	?	28.9%	-0.8	2.8
CC(C)N(CCNC(=O)c1ccc(OCC2CCCO2)cc1)C(C)C (stereo not given)	-5.6%	0.1%	0.0%	12.6%	-2.6	-18.5
O=C/C=C/c1c(-c2ccccc2)cc2oc3ccccc3cc1-2	15.8%	-11.2%	?	?	27.5*	77.1
COc1cccc(CNS(=O)(=O)/C=C/c2ccc3c(c2)OCO3)c1	-6.4%	-5.1%	22.8%	-2.9%	0.4	8.1
CCS(=O)(=O)N1CCC(c2nc3ccccc3[nH]2)CC1	-4.5%	4.1%	25.8%	33.4%	6.3	10.0
COc1ccc(N2CCN(C(=O)CCCn3c(=O)c4cccn4c4cccnc43)CC2)cc1	12.4%	-2.9%	43.1%	11.7µM*	0.3	14.5
COc1ccccc1/C=C1\SC(=S)N(CCC(=O)NCCc2ccc(O)cc2)C1=O	16.8%	-2.5%	?	?	20.9*	9.5
O=C(CSc1nc2ccccc2n1-c1ccccc1)Nc1ncc(Cl)cc1Cl	12.4%	-10.7%	10.4µM*	?	-1.9	-4.3
COc1ccccc1NS(=O)(=O)c1cc(NC(=O)c2ccncc2)ccc1N1CCOCC1	-3.4%	0.5%	14.7µM*	?	-3.1	13.7
O=C(C[n+]1ccccc1)c1ccc(-c2ccccc2)cc1	/	-2.2%	10.3%	29.8%	-11.5	-8.1
CC(=O)c1c(C(C)=O)c(C)n(C(c2ccccc2)c2ccccc2)c1C	-0.5%	0.1%	-4.6%	?	-0.4	24.4
COc1ccc(Oc2nc(-c3cccnc3)nc3ccccc23)cc1	-3.4%	-0.5%	?	?	1.0	-2.4
O=C1C(C=NCc2cccnc2)=C(O)c2ccccc21	-4.4%	-1.8%	3.7%	58.4%	71.6*	100.7*
Cc1cc(NCc2ccccn2)nc2ccccc12	-0.1%	6.3%	?	/	21.5*	6.7
O=C(c1cc(COc2ccccc2)on1)N1CCCC(CN2CCOCC2)C1 (stereo not given)	-0.3%	0.0%	-16.3%	-3.9%	25.6*	30.9*
COc1cccc(C2CC(c3cccc(NS(C)(=O)=O)c3)=NN2C(=O)c2ccccc2)c1OC (stereo not given)	?	-5.4%	?	1.85µM*	-2.1	-11.9
O=C(N/N=C/c1ccc([N+](=O)[O-])o1)C(O)c1ccccc1 (stereo not given)	-0.3%	0.1%	?	?	1.8	11.7
COc1ccc(OCC(=O)N(Cc2ccco2)C2CCS(=O)(=O)C2)cc1 (stereo not given)	0.3%	-0.6%	2.6%	-0.4%	4.0	5.3
